In PubChem BioAssay AID1159580 (chemical genetic matrix, 2015):
Several values for one entry are separate records, joined by “and”; a condition that tells them apart may be missing. Equal entries are not always repeated. Out of some 5,500 compounds screened, about 2,000 (36%) were called active. About 18% were inconclusive and are not listed. Some of the results follow. A number with no mark means an inactive call. Cut-off read from the data, not from the text of the source: active = normalized growth mostly below about 0.91 (no sharp cut-off); inconclusive = no clear call, values can overlap the other calls; inactive = mostly above about 0.92.

Test: chemical genetic growth profiling, strain panel (AID 1159580);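 note: tested at 20 µM; growth read once vehicle control cultures reached saturation at 30 °C; 1 = growth at the plate median or of vehicle wells; lower values mean less growth of the strain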
Conditions: S. cerevisiae deletion strains, growth OD
[1] = locus YHR030C, strain SLT2, active compounds read low
[2] = locus YHR079C, strain IRE1, active compounds read low
[3] = locus YJL095W, strain BCK1, active compounds read low
[4] = locus YJR066W, strain TOR1, active compounds read low
[5] = locus YLR113W, strain HOG1, active compounds read low
[6] = locus YNL183C, strain NPR1, active compounds read low
[7] = locus YOR231W, strain MKK1, active compounds read low
[8] = locus YPL256C, strain CLN2, active compounds read low

## C=C(C)[C@@H]1CC[C@]2(C)CC[C@]3(C)[C@@H](CCC4[C@@]5(C)CC[C@H](O)C(C)(C)C5CC[C@]43C)C12 (some centres not stated)
[1]
  normalized growth: 1
[2]
  normalized growth: 0.978
[3]
  normalized growth: 0.993
[4]
  normalized growth: 0.944
[5]
  normalized growth: 0.992
[6]
  normalized growth: 0.923
[7]
  normalized growth: 0.99
[8]
  normalized growth: 0.994

## C=C(C)[C@@H]1CC[C@]2(CO)CC[C@]3(C)[C@H](CCC4[C@@]5(C)CC[C@H](O)C(C)(C)C5CC[C@]43C)C12 (some centres not stated)
Locus YAL021C, strain ccr4, active compounds read low
  normalized growth: 1.02
Locus YAL026C, strain drs2, active compounds read low
  normalized growth: 1.01
Locus YAL030W, strain snc1, active compounds read low
  normalized growth: 1.01
Locus YBL061C, strain skt5, active compounds read low
  normalized growth: 1.02
Locus YBR009C, strain hhf1, active compounds read low
  normalized growth: 1.01
Locus YBR021W, strain FUR4, active compounds read low
  normalized growth: 0.984
Locus YBR023C, strain chs3, active compounds read low
  normalized growth: 1.01
Locus YBR171W, strain sec66, active compounds read low
  normalized growth: 1.02
Locus YBR229C, strain ROT2, active compounds read low
  normalized growth: 0.995
Locus YBR231C, strain swc5, active compounds read low
  normalized growth: 1.01
Locus YBR279W, strain paf1, active compounds read low
  normalized growth: 1.01
Locus YCL011C, strain gbp2, active compounds read low
  normalized growth: 1.01
Locus YCL016C, strain dcc1, active compounds read low
  normalized growth: 1.01
Locus YCL029C, strain bik1, active compounds read low
  normalized growth: 0.979
Locus YCL061C, strain MRC1, active compounds read low
  normalized growth: 1.01
Locus YCL069W, strain vba3, active compounds read low
  normalized growth: 1.01
Locus YCR088W, strain abp1, active compounds read low
  normalized growth: 1.01
Locus YDL005C, strain med2, active compounds read low
  normalized growth: 1
Locus YDL035C, strain GPR1, active compounds read low
  normalized growth: 1.02
Locus YDL040C, strain nat1, active compounds read low
  normalized growth: 1.01
Locus YDL074C, strain BRE1, active compounds read low
  normalized growth: 1.01
Locus YDL101C, strain DUN1, active compounds read low
  normalized growth: 0.991
Locus YDL185W, strain tfp1, active compounds read low
  normalized growth: 0.977
Locus YDL192W, strain arf1, active compounds read low
  normalized growth: 0.997
Locus YDR001C, strain nth1, active compounds read low
  normalized growth: 1
Locus YDR069C, strain doa4, active compounds read low
  normalized growth: 1
Locus YDR101C, strain arx1, active compounds read low
  normalized growth: 0.977
Locus YDR137W, strain rgp1, active compounds read low
  normalized growth: 1.01
Locus YDR159W, strain sac3, active compounds read low
  normalized growth: 1.01
Locus YDR162C, strain NBP2, active compounds read low
  normalized growth: 1.02
Locus YDR195W, strain ref2
  normalized growth: 0.972
Locus YDR297W, strain sur2, active compounds read low
  normalized growth: 1.01
Locus YDR318W, strain mcm21, active compounds read low
  normalized growth: 1.02
Locus YDR334W, strain swr1, active compounds read low
  normalized growth: 0.996
Locus YDR335W, strain msn5, active compounds read low
  normalized growth: 1
Locus YDR388W, active compounds read low
  normalized growth: 1.01
Locus YDR392W, strain spt3, active compounds read low
  normalized growth: 0.925
Locus YDR502C, strain sam2, active compounds read low
  normalized growth: 0.997
Locus YEL003W, strain gim4, active compounds read low
  normalized growth: 1
Locus YEL037C, strain rad23, active compounds read low
  normalized growth: 0.977
Locus YEL061C, strain CIN8 (second series), active compounds read low
  normalized growth: 1
Locus YEL061C, strain CIN8, active compounds read low
  normalized growth: 1.02
Locus YER015W, strain faa2, active compounds read low
  normalized growth: 0.996
Locus YER016W, strain bim1, active compounds read low
  normalized growth: 1.01
Locus YER110C, active compounds read low
  normalized growth: 0.99
Locus YER111C, strain swi4, active compounds read low
  normalized growth: 1.01
Locus YER155C, strain BEM2 (second series), active compounds read low
  normalized growth: 0.984
Locus YER155C, strain BEM2, active compounds read low
  normalized growth: 0.992
Locus YER167W, strain BCK2, active compounds read low
  normalized growth: 1
Locus YFR010W, strain ubp6, active compounds read low
  normalized growth: 0.999
Locus YGL078C, strain dbp3, active compounds read low
  normalized growth: 0.989
Locus YGL086W, strain mad1, active compounds read low
  normalized growth: 0.973
Locus YGL167C, strain pmr1, active compounds read low
  normalized growth: 1.01
Locus YGL173C, strain kem1, active compounds read low
  normalized growth: 1.01
Locus YGL227W, strain vid30, active compounds read low
  normalized growth: 1.02
Locus YGL240W, strain doc1, active compounds read low
  normalized growth: 1.01
Locus YGL248W, strain PDE1, active compounds read low
  normalized growth: 1
Locus YGL253W, strain hxk2, active compounds read low
  normalized growth: 1.04
Locus YGR135W, strain pre9, active compounds read low
  normalized growth: 1.01
Locus YGR252W, strain gcn5, active compounds read low
  normalized growth: 1.05
Locus YHR013C, strain ard1, active compounds read low
  normalized growth: 1.03
Locus YHR027C, strain rpn1, active compounds read low
  normalized growth: 1
[1]
  normalized growth: 0.995 and 0.997
Locus YHR079C, strain IRE1 (second series), active compounds read low
  normalized growth: 0.992
[2]
  normalized growth: 0.998
Locus YHR094C, strain hxt1, active compounds read low
  normalized growth: 1
Locus YHR129C, strain ARP1, active compounds read low
  normalized growth: 0.949
Locus YHR142W, strain chs7, active compounds read low
  normalized growth: 1.06
Locus YHR200W, strain rpn10, active compounds read low
  normalized growth: 0.998
Locus YIL066C, strain RNR3, active compounds read low
  normalized growth: 0.993
Locus YIL073C, strain SPO22, active compounds read low
  normalized growth: 1.01
Locus YIL125W, strain kgd1, active compounds read low
  normalized growth: 0.986
Locus YIR030C, strain dcg1, active compounds read low
  normalized growth: 0.989
Locus YJL092W, strain hpr5, active compounds read low
  normalized growth: 1.01
Locus YJL095W, strain BCK1 (second series), active compounds read low
  normalized growth: 1.01
[3]
  normalized growth: 1.02 and 0.982
Locus YJL115W, strain asf1, active compounds read low
  normalized growth: 1.01
Locus YJL129C, strain trk1, active compounds read low
  normalized growth: 1.03
Locus YJL134W, strain LCB3, active compounds read low
  normalized growth: 0.992
Locus YJL154C, strain vps35, active compounds read low
  normalized growth: 0.998
Locus YJL164C, strain tpk1, active compounds read low
  normalized growth: 1.01
Locus YJL166W, strain qcr8, active compounds read low
  normalized growth: 1.01
Locus YJL168C, strain set2, active compounds read low
  normalized growth: 0.994
Locus YJL187C, strain SWE1 (second series), active compounds read low
  normalized growth: 0.996
Locus YJL187C, strain SWE1, active compounds read low
  normalized growth: 1.01
Locus YJR043C, strain POL32, active compounds read low
  normalized growth: 0.996
[4]
  normalized growth: 0.932
Locus YJR075W, strain HOC1, active compounds read low
  normalized growth: 1.01
Locus YKL009W, strain mrt4, active compounds read low
  normalized growth: 0.963
Locus YKL068W, active compounds read low
  normalized growth: 1.09 [resistant] (active)
Locus YKL160W, strain elf1, active compounds read low
  normalized growth: 1.03
Locus YKL190W, strain CNB1, active compounds read low
  normalized growth: 1.03
Locus YKR001C, strain vps1, active compounds read low
  normalized growth: 0.976
Locus YKR026C, strain gcn3, active compounds read low
  normalized growth: 1.01
Locus YKR091W, strain srl3, active compounds read low
  normalized growth: 1
Locus YLL001W, strain dnm1, active compounds read low
  normalized growth: 1.03
Locus YLL026W, active compounds read low
  normalized growth: 1
Locus YLL041C, strain sdh2, active compounds read low
  normalized growth: 1
Locus YLR027C, strain aat2, active compounds read low
  normalized growth: 1
Locus YLR039C, strain RIC1, active compounds read low
  normalized growth: 1.02
Locus YLR058C, strain SHM2, active compounds read low
  normalized growth: 1.01
Locus YLR102C, strain apc9, active compounds read low
  normalized growth: 0.991
[5]
  normalized growth: 0.999
Locus YLR221C, strain rsa3, active compounds read low
  normalized growth: 1.03
Locus YLR258W, strain gsy2, active compounds read low
  normalized growth: 0.996
Locus YLR262C, strain YPT6 (second series), active compounds read low
  normalized growth: 1
Locus YLR262C, strain YPT6, active compounds read low
  normalized growth: 1.08
Locus YLR268W, strain sec22, active compounds read low
  normalized growth: 0.964
Locus YLR320W, strain mms22, active compounds read low
  normalized growth: 1.04
Locus YLR330W, strain CHS5, active compounds read low
  normalized growth: 1
Locus YLR342W, strain FKS1 (second series), active compounds read low
  normalized growth: 0.998
Locus YLR342W, strain FKS1, active compounds read low
  normalized growth: 0.986
Locus YLR357W, strain rsc2, active compounds read low
  normalized growth: 1.01
Locus YLR370C, strain arc18, active compounds read low
  normalized growth: 1.02
Locus YLR371W, strain rom2, active compounds read low
  normalized growth: 0.985
Locus YLR384C, strain iki3, active compounds read low
  normalized growth: 1.01
Locus YLR418C, strain cdc73, active compounds read low
  normalized growth: 1.01
Locus YML016C, strain PPZ1, active compounds read low
  normalized growth: 0.985
Locus YML032C, strain rad52, active compounds read low
  normalized growth: 1.02
Locus YML120C, strain ndi1, active compounds read low
  normalized growth: 1
Locus YML124C, strain tub3, active compounds read low
  normalized growth: 0.994
Locus YMR058W, strain fet3, active compounds read low
  normalized growth: 1.02
Locus YMR078C, strain ctf18, active compounds read low
  normalized growth: 0.973
Locus YMR125W, strain sto1, active compounds read low
  normalized growth: 1.01
Locus YMR129W, active compounds read low
  normalized growth: 1
Locus YMR205C, strain PFK2, active compounds read low
  normalized growth: 1.03
Locus YMR223W, strain ubp8, active compounds read low
  normalized growth: 1
Locus YMR231W, strain pep5, active compounds read low
  normalized growth: 1.01
Locus YMR307W, strain GAS1, active compounds read low
  normalized growth: 1.09
Locus YNL067W, strain RPL9B, active compounds read low
  normalized growth: 1
Locus YNL071W, strain lat1, active compounds read low
  normalized growth: 1.01
[6]
  normalized growth: 0.939
Locus YNL209W, strain ssb2, active compounds read low
  normalized growth: 1.01
Locus YNL233W, strain BNI4, active compounds read low
  normalized growth: 0.999
Locus YNL248C, strain rpa49, active compounds read low
  normalized growth: 1
Locus YNL250W, strain rad50, active compounds read low
  normalized growth: 0.978
Locus YNL271C, strain bni1, active compounds read low
  normalized growth: 0.976
Locus YNL298W, strain CLA4, active compounds read low
  normalized growth: 1.01
Locus YNL307C, strain MCK1, active compounds read low
  normalized growth: 0.988
Locus YNL322C, strain KRE1 (second series), active compounds read low
  normalized growth: 1.01
Locus YNR049C, strain mso1, active compounds read low
  normalized growth: 1.01
Locus YNR052C, strain pop2, active compounds read low
  normalized growth: 0.998
Locus YOL012C, strain htz1
  normalized growth: 0.862
Locus YOL147C, strain pex11, active compounds read low
  normalized growth: 0.992
Locus YOR001W, strain rrp6, active compounds read low
  normalized growth: 0.98
Locus YOR061W, strain CKA2, active compounds read low
  normalized growth: 0.994
Locus YOR069W, strain VPS5, active compounds read low
  normalized growth: 0.99
Locus YOR070C, strain gyp1, active compounds read low
  normalized growth: 1.01
Locus YOR080W, strain dia2, active compounds read low
  normalized growth: 1.01
Locus YOR083W, strain WHI5, active compounds read low
  normalized growth: 1.03
Locus YOR106W, strain vam3, active compounds read low
  normalized growth: 1.02
Locus YOR136W, strain idh2, active compounds read low
  normalized growth: 0.979
Locus YOR144C, strain elg1, active compounds read low
  normalized growth: 0.997
Locus YOR184W, strain ser1, active compounds read low
  normalized growth: 0.98
[7]
  normalized growth: 0.995
Locus YOR265W, strain rbl2, active compounds read low
  normalized growth: 1.02
Locus YOR270C, strain vph1, active compounds read low
  normalized growth: 1.04
Locus YOR290C, strain snf2, active compounds read low
  normalized growth: 1
Locus YOR316C, strain cot1, active compounds read low
  normalized growth: 0.999
Locus YPL051W, strain arl3, active compounds read low
  normalized growth: 1.02
Locus YPL078C, strain atp4, active compounds read low
  normalized growth: 1.01
Locus YPL106C, strain sse1, active compounds read low
  normalized growth: 1
Locus YPL240C, strain hsp82, active compounds read low
  normalized growth: 1
[8]
  normalized growth: 0.972
Locus YPR119W, strain clb2, active compounds read low
  normalized growth: 0.993
Locus YPR141C, strain kar3, active compounds read low
  normalized growth: 0.984
Locus YPR163C, strain tif3, active compounds read low
  normalized growth: 1
Locus YPR167C, strain met16, active compounds read low
  normalized growth: 1.01
Strain wtn01, active compounds read low
  normalized growth: 0.946
